The assay has as its system Vero E6 infected with SARS-CoV-2. Kind of assay: SARS-CoV-2 infection rate relative to infected DMSO; higher = more infection, active = 60 or less. The conditions noted are these: 24 h.
Regarding `CCNCC(O)c1cccc(O)c1` (centres undefined) [etilefrine] (10 µM), the SARS-CoV-2 infection rate is 100% (inactive).
Turning to `O=C1COc2nccc(-c3ccccc3F)c2CN1Cc1cc(C(F)(F)F)cc(C(F)(F)F)c1` (10 µM), the SARS-CoV-2 infection rate was 108% (inactive).
`CC(C)n1c(=O)n(C(=O)N[C@H]2C[C@H]3CC[C@@H](C2)N3C)c2ccccc21` (10 µM): the SARS-CoV-2 infection rate was 106% (inactive).
Take `CS(=O)(=O)c1ccc(Oc2cc(F)cc(C#N)c2)c2c1[C@H](O)C(F)(F)C2` (10 µM): the SARS-CoV-2 infection rate was 99% (inactive).
For `C[N+](C)(C)CCOP(=O)(O)OC[C@H](O)CO` [choline-alfoscerate] (10 µM), the SARS-CoV-2 infection rate was 114% (inactive).
For `Cc1cc2nc3c(=O)[nH]c(=O)nc-3n(C[C@H](O)[C@H](O)[C@H](O)CO)c2cc1C` [riboflavin] (10 µM), the SARS-CoV-2 infection rate was 102% (inactive).
In the case of `NCCNCCNCCN` [trientine] (10 µM) it was 106% (inactive); in that of `COc1ccccc1OCC(O)COC(N)=O` (centres undefined) [methocarbamol] (10 µM), 100% (inactive).
With `Cc1cc(-c2ccccc2)nnc1NCCN1CCOCC1` [minaprine] (10 µM), the SARS-CoV-2 infection rate was 103% (inactive).
Regarding `CCC(=O)NS(=O)(=O)c1ccc(-c2c(-c3ccccc3)noc2C)cc1` [parecoxib] (10 µM), the SARS-CoV-2 infection rate was 106% (inactive).
With `C/C=C1\[C@H]2C=C(C)C[C@]1(N)c1ccc(=O)[nH]c1C2` [(-)-Huperzine A] (10 µM), the SARS-CoV-2 infection rate was 108% (inactive).
Consider `CC(=O)O[C@H]1C(=O)[C@@]2(C)[C@H]([C@H](OC(=O)c3ccccc3)[C@]3(O)C[C@H](OC(=O)[C@H](O)[C@@H](NC(=O)c4ccccc4)c4ccccc4)C(C)=C1C3(C)C)[C@]1(OC(C)=O)CO[C@@H]1C[C@@H]2O` [paclitaxel] (10 µM), for which the SARS-CoV-2 infection rate was 108% (inactive).
To `CCCCn1ccc(N2CCC(c3ccccc3)CC2)c(Cl)c1=O` (10 µM) belongs 116% (inactive); to `CC(=O)/N=c1/sc(S(N)(=O)=O)nn1C` [methazolamide] (10 µM), 105% (inactive).
As to `CC1CCN(CCCC(=O)c2ccc(F)cc2)CC1` [melperone] (10 µM), the SARS-CoV-2 infection rate is 80.5% (inactive).
`CS(=O)(=O)c1ccc(-c2cn3ccccc3n2)cc1` [zolimidine] (10 µM): the SARS-CoV-2 infection rate was 85% (inactive).
As for `CN1CC(=O)N=C1NC(=O)Nc1cccc(Cl)c1` [fenobam] (10 µM), the SARS-CoV-2 infection rate is 107% (inactive).
On to `N[C@H](C(=O)O)c1ccc(O)c(C(=O)O)c1` [3-carboxy-4-hydroxyphenylglycine-(S)] (10 µM), for which the SARS-CoV-2 infection rate is 95% (inactive).
In the case of `N[C@@H](CCC(=O)N[C@@H](CS)C(=O)NCC(=O)O)C(=O)O` [glutathione] (10 µM), the SARS-CoV-2 infection rate is 108% (inactive).
Consider `CON(C)C(=O)[C@H](O)[C@H](Cc1ccccc1)NC(=O)c1cc2cc(Cl)ccc2[nH]1` (10 µM), for which the SARS-CoV-2 infection rate was 109% (inactive).
On to `CSc1ccccc1Nc1nc(N2CCNCC2)nc2c(NCC3CC3)ncnc12` (0.833333 µM), for which the SARS-CoV-2 infection rate is 101% (inactive).
For the compound `CN1c2c([nH]c(N)nc2=O)NC[C@@H]1CNc1ccc(C(=O)N[C@@H](CCC(=O)O)C(=O)O)cc1` [metafolin] (10 µM), the SARS-CoV-2 infection rate was 115% (inactive).
To `C1COC(NC(C2CC2)C2CC2)=N1` [rilmenidine] (10 µM) belongs 99.5% (inactive); to `CN1CCCN=C1COC(=O)C(O)(c1ccccc1)C1CCCCC1` (centres undefined) [oxyphencyclimine] (10 µM), 101% (inactive); to `COc1ccc(-c2ccc3c(N4CCOC[C@@H]4C)nc(N4CCOC[C@@H]4C)nc3n2)cc1CO` (0.833333 µM), 105% (inactive).
With `CC1=NN=C(c2ccc(N)cc2)c2cc3c(cc2C1)OCO3` (10 µM), the SARS-CoV-2 infection rate is 112% (inactive).
In the case of `c1ccc2c(c1)CCCC2C1=NCCN1` (centres undefined) [tetrahydrozoline] (0.833333 µM) it was 103% (inactive).
To `CC(=O)O[C@H]1C[C@@H]2CC[C@@H]3[C@H](CC[C@@]4(C)[C@H]3C[C@H]([N+]3(C)CCCCC3)[C@@H]4OC(C)=O)[C@@]2(C)C[C@@H]1[N+]1(C)CCCCC1` [pancuronium] (10 µM) belongs 102% (inactive); to `CC[C@H]1[C@@H]2C[C@H]3[C@@H]4N(C)c5ccccc5[C@]45C[C@@H]([C@@H]2[C@H]5O)N3[C@@H]1O` [ajmaline] (10 µM), 106% (inactive); to `C[C@@]1(F)[C@H](O)[C@@H](CO)O[C@H]1n1ccc(N)nc1=O` (10 µM), 104% (inactive).
Take `CSCC[C@H](NC(=O)[C@H](Cc1ccccc1)NC(=O)CNC(=O)CNC(=O)[C@@H](N)Cc1ccc(O)cc1)C(=O)O` [metenkephalin] (10 µM): the SARS-CoV-2 infection rate is 91% (inactive).
`CNC(=O)ON(C(C)=O)C(=O)NC` [caracemide] (10 µM): the SARS-CoV-2 infection rate is 104% (inactive).
Turning to `CCCn1c(=O)c2[nH]c(-c3cnn(Cc4cccc(C(F)(F)F)c4)c3)nc2n(CC)c1=O` (10 µM), the SARS-CoV-2 infection rate is 103% (inactive).
As to `O=C(NOCC(O)CO)c1cc(Br)c(F)c(F)c1Nc1ccc(I)cc1F` (centres undefined) (0.833333 µM), the SARS-CoV-2 infection rate was 112% (inactive).
Consider `CC(C)(C)c1cc(C(=O)/C(C#N)=N/Nc2cccc(Cl)c2)no1` (10 µM), for which the SARS-CoV-2 infection rate was 104% (inactive).
As to `CC[C@H](C)C(=O)O[C@H]1C[C@@H](C)C=C2C=C[C@H](C)[C@H](CC[C@@H]3C[C@@H](O)CC(=O)O3)[C@H]21` [lovastatin] (10 µM), the SARS-CoV-2 infection rate was 110% (inactive).
Turning to `CO[C@@]1(NC(=O)Cc2cccs2)C(=O)N2C(C(=O)O)=C(COC(N)=O)CS[C@@H]21` [cefoxitin] (10 µM), the SARS-CoV-2 infection rate is 100% (inactive).
In the case of `CC(C)/N=c1\cc2n(-c3ccc(Cl)cc3)c3ccccc3nc-2cc1Nc1ccc(Cl)cc1` [clofazimine] (10 µM), the SARS-CoV-2 infection rate is 64% (inactive).
Turning to `CN(C)CCn1nnnc1SCC1=C(C(=O)O)N2C(=O)[C@@H](NC(=O)Cc3csc(N)n3)[C@H]2SC1` [cefotiam] (10 µM), the SARS-CoV-2 infection rate was 100% (inactive).

For the origin of these results see the supplement of paper PMC13380429.
